Shown are actives, neighbours in structure and some others; about 5.7% of the full set was active somewhere.
NPSR antagonist: qHTS Assay for Antagonists of the Neuropeptide S Receptor: cAMP Signal Transduction; Potency, µM (titrated, usually from 38.3 µM), for inactives: at the highest dose activity change, negative = inhibition, usual class: inhibitors; actives 1% (n = 220,000); Q6W5P4; CHO-NPSR cells, cAMP TR-FRET, antagonist mode; further: nearly all actives have a fitted effect of over 50% in size
Target sequence (Q6W5P4 whole entry, looked up): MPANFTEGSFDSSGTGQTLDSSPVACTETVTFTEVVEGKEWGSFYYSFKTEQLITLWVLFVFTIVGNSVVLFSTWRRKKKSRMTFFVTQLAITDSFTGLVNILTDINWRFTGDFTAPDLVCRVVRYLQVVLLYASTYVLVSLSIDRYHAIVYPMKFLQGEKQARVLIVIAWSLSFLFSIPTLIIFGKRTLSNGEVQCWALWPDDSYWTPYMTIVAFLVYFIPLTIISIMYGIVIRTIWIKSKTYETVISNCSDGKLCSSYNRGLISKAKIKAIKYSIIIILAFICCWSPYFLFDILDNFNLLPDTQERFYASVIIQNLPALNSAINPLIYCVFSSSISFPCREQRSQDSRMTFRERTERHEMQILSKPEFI
B2AR arrestin: qHTS assay of beta-arrestin-biased ligands of beta2-adrenergic receptor; Potency, µM (series often up to 46.1 µM), for the others: at the top dose activation, actives largely listed as activators; Beta-2 adrenergic receptor (Homo sapiens), P07550; beta-arrestin recruitment to beta2AR, cell-based reporter; actives 0.02% (n = 330,000);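 further: 0% = DMSO controls and full agonism = EC100 isoproterenol or metaproterenol; nearly all actives have a fitted effect of over 65% in size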
Gal4-VP16 FLuc: VP16 counterscreen qHTS for inhibitors of ROR gamma transcriptional activity | actives 3.5% (n = 310,000) | AID 2546, 2010 | Drosophila S2 Gal4-VP16 UAS-luciferase, luminescence, 20 h | Potency, µM (titrated, usually from 53.6 µM), without a hit: at the highest dose activity, negative = inhibition, actives largely listed as inhibitors;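 further: Gal4-VP16 expression switched on by copper sulfate through the metallothionein promoter; nearly all actives have a fitted effect of over 50% in size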
RORgamma inh: qHTS for inhibitors of ROR gamma transcriptional activity | Drosophila S2 Gal4-RORgamma UAS-luciferase reporter, 20 h | actives 5.4% (n = 310,000) | AID 2551, 2010 | Potency, µM (series often up to 53.6 µM), for inactives: top-dose activity change, negative = inhibition, usual class: inhibitors; further: nearly all actives have a fitted effect of over 60% in size
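In this cell-based reporter format, copper sulfate (700 uM final) drives Gal4–ROR gamma fusion expression from a metallothionein promoter in Drosophila Schneider cells; compounds preincubated 1 hr, reporter read after 20 hr at ambient temperature.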
* marks the source's active call; other numbers are inactive results; u = inconclusive; x = no result shown; [ ] = dose if it differs, or a comment. The call rests on the fitted dose curve; in most records, active means well fitted curve in the direction sought with a large enough effect; inconclusive means small, poorly fitted or top-dose-only effect, or another doubt; inactive means no such curve, though single readings can be large; an effect the other way counts as inactive or inconclusive. Unless noted, on the % scale 0 is the no-effect control and ±100 the full control effect; potency means the concentration at half of the fitted maximal effect.

SMILES	NPSR antagonist	B2AR arrestin	Gal4-VP16 FLuc	RORgamma inh
CC(C)c1nc(SCC(=O)c2ccc(F)cc2)c2ccccc2n1	u	0%	u	5.6µM*
CCc1nnc(NC(=O)c2ccc(S(=O)(=O)N(CC)Cc3ccccc3)cc2)o1	-22%[46.1 µM]	0%	0.11µM*	0.1µM*
O=C(NCc1ccc2[nH]c3c(c2c1)CCCC3)c1ccc(S(=O)(=O)N2CCCCC2)cc1	6%	0%	1%	18%
CC(C)OP(=O)(OC(C)C)C1(NS(=O)(=O)c2ccc(Cl)cc2)C=C(Cl)C(=O)C(Cl)=C1	x	0%	3%	37%
CC(C)C[C@H](NC(=O)C1CCN(S(=O)(=O)c2ccccc2)CC1)C(=O)NCc1ccccn1	x	0%	-8%	-16%
O=C(Nc1nc2ccccc2c2nc3ccccc3n12)c1ccc(F)cc1	-2%	-1%	-5%	3%
CCCNC(=S)Nc1ccc(Br)cc1	-4%[46.1 µM]	0%	u	11µM*
COc1ccccc1NC(=S)NC(=O)/C=C/c1ccco1	-29%	0%	20µM*	13µM*
O[C@@H]([C@H](O)[C@H](O)CBr)[C@H](O)CBr	x	x	1%	0%[10 µM]
Cc1cc(C)nc(NNC(=O)c2ccccc2O)n1	2%	0%	3%	11µM*
O=C(Nc1nnc(-c2ccccc2)o1)c1ccc(Cl)cc1	-29%[46.1 µM]	x	1.4µM*	0.71µM*
COc1cccc(-c2csc(N3CCN(C(=S)Nc4ccccc4OC)CC3)n2)c1	-7%[46.1 µM]	0%	u	7.9µM*
O=C(N/N=C\c1ccc(-c2ccc([N+](=O)[O-])cc2)o1)c1ccc2c(c1)OCO2	1%	0%	u	-37%
CCNC(=O)C(=O)N/N=C/c1cc([N+](=O)[O-])ccc1O	8%	0%	u	11µM*
COc1cc(C(=O)Nc2nc(-c3ccc(Cl)cc3)c(C)s2)ccc1OCC(=O)Nc1ccc(F)cc1	4µM*	-1%	u	u
O=C(CSc1nnc(SCc2ccccc2)s1)N/N=C/c1c[nH]c2ccccc12	-6%	0%	u	8.9µM*
NC(=O)c1ncn(C2OC(CO)C(O)C2O)n1 (centres undefined)	x	x	-9%	-18%
CCOc1ccc(CSCCNC(=S)Nc2ccccc2)cc1	-22%	0%	4.5µM*	6.3µM*
COc1ccc2c(c1)c1ccc3c(c1n2C)C(=O)C=CC3=O	u	0%	13µM*	22µM*
COc1ccc(O)c(/C=N/NC(=O)c2c(C)nnn2-c2nonc2N)c1	6%	0%	u	11µM*
CCN1C(=O)[C@H]2[C@@H](c3ccc(C)cc3)N3C(=O)N(c4ccccc4)C(=O)[C@@]3(C)[C@H]2C1=O	x	0%	4%	-1%
CC(C)Nc1nc(NNc2nc(Cl)nc(NC(C)(C)C)n2)nc(NC(C)C)n1	0%[7.67 µM]	0%	1.8µM*	0.4µM*
Cc1ccsc1/C=N/NC(=O)c1nnn(-c2nonc2N)c1C(C)C	x	0%	18µM*	11µM*
COc1ccc(Oc2ncc3ncc(=O)n(Cc4ccc(F)cc4)c3n2)cc1	x	x	-14%	-8%
S=c1[nH]nc(CSCCOc2ccc(Cl)cc2Cl)o1	37%	0%	3.2µM*	4µM*
SMILES	NPSR antagonist	B2AR arrestin	Gal4-VP16 FLuc	RORgamma inh
O=[N+]([O-])c1cccc(CN2C(COCc3ccccc3)CCC=CS2(=O)=O)c1 (centres undefined)	x	x	1%	22%
COc1ccc(C(=O)c2c(-c3cccc(C)c3)oc3ccc(N4CCOCC4)cc23)cn1	x	0%	10%	24%
Cc1[nH]nc(-c2ccc(O)cc2O)c1-c1nc2ccccc2s1	28%	0%	-9%	3%
CN(N)C(=S)Nc1ccc(F)cc1	14%	0%	4%	-3%
COc1cccc(C(=O)Nc2nnc(-c3cccs3)o2)c1	-8%[46.1 µM]	-1%	0.79µM*	0.63µM*
CS(=O)(=O)N1CCN(CC(=O)NC2CCCCC2)CC1	-34%	0%	7%	-3%
CCc1nnc(NC(=O)CSc2nc3cccnc3n2C2CCCCC2)s1	-18%[46.1 µM]	-1%	u	10µM*
COC(=O)C1=C(C)N(Cc2ccccc2)C(=S)N[C@H]1c1ccccc1	x	-1%	16µM*	3.2µM*
CC1(C)CC2(CC(c3ccccc3)Oc3cc(O)ccc32)NC(=O)N1 (centres undefined)	-7%	0%	-10%	-1%
COc1cc(/C=N/Nc2ncc(C(F)(F)F)cc2Cl)cc(OC)c1O	-9%	0%	20µM*	11µM*
Oc1ccc(/C=N/N2CCN(C3c4ccccc4-c4ccccc43)CC2)cc1O	10µM*	-1%	-19%	16%
Cc1cc2ncn(CC(C)C)c2cc1C	5%	0%	u	7.9µM*
CCCCc1ccc(NC(=O)COc2ccc(C(=O)Nc3ccccc3C)cc2)cc1	-17%	-1%	11µM*	u
CC1CCC(C(C)(C)O)CC2=C1CCC2C (centres undefined)	x	x	-1%	0%
O=C(CCN1CCOCC1)N/N=C/c1cc([N+](=O)[O-])ccc1OC(F)F	-13%	0%	-14%	-1%
O=S(=O)(Nc1nc2ccccc2nc1Nc1cccc(S(=O)(=O)N2CCCCC2)c1)c1ccccc1	u	0%	13µM*	u
CC12CC3CC(C)(C1)CC(C(=O)Nc1nn[nH]n1)(C3)C2	-5%[46.1 µM]	0%	3%	7%
O=C(NCc1n[nH]c(=S)n1-c1ccc(Cl)c(Cl)c1)c1cccs1	-10%	0%	6%	16µM*
CC(C)(C)OC(=O)[C@H](Cc1ccccc1)NC(=O)c1[nH]cnc1C(=O)Nc1cccc(Cl)c1	u	-1%	4µM*	4.5µM*
COc1ccc(C2=NCCc3cc(OC)c(OC)cc32)cc1OC	28%	0%	6.3µM*	-7%
N#Cc1c(-c2ccco2)nc(SCc2ccc(F)cc2)[nH]c1=O	7.9µM*	0%	16%	11%
CCn1c(/C(C#N)=N/O)nc2ccccc21	4%	6%	u	8.9µM*
Cc1cc(C)cc(N2C(=O)CC(Sc3nnnn3-c3ccccc3)C2=O)c1 (centres undefined)	u	-1%	7.1µM*	u
CCC(C)C(=O)Nc1nc(C)c(-c2csc(Nc3ccc(Cl)cc3)n2)s1 (centres undefined)	-21%[46.1 µM]	-1%	10µM*	-44%
COc1ccc(NC(=S)N(CCCN2CCOCC2)Cc2cn(C)c3ccccc23)cc1	8%	1%	u	u
CCOc1ccc(-c2cn3ccccc3n2)cc1	2%	0%	u	6.3µM*

Screening data as filed in PubChem.
